Common to all, as to experiment: DAPPL (digital affinity profiling via proximity ligation, sequencing); 10 mM Tris-HCl pH 7.5, 50 mM NaCl, 1 mM DTT, 4% glycerol, room temperature, 30 min; GST-TFs on glutathione beads, 16-mer random dsDNA library, 0.1% formaldehyde crosslink after washing; high values mean tight binding
What all share (conditions): protein: recombinant; tags: N-terminal GST; dsDNA, one strand shown

Test [1] addresses T1, FLI1 (Homo sapiens, UniProt Q01543 1-452).
T1 sequence: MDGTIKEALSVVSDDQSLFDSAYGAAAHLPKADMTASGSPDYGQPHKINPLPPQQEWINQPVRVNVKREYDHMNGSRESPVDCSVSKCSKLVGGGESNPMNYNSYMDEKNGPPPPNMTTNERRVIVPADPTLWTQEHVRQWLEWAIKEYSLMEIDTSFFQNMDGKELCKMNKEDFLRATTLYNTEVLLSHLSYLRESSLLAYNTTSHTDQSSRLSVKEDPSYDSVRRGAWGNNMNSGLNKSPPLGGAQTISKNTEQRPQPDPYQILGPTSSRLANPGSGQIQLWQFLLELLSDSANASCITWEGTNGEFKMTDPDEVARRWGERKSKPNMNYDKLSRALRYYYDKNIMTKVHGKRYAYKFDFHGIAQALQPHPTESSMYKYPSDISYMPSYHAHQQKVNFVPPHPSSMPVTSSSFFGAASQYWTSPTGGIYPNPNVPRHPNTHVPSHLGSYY
In outline:
(§1)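 Binding signal is defined as a hexamer's read frequency for one factor over its frequency for the tag-only sample. To obtain reads, GST-fused human transcription factors were expressed in yeast, captured on glutathione beads, barcoded with DNA and pooled with that sample. Pools met 200 nmole of a 16-mer random double-stranded DNA library in Tris/NaCl/DTT/glycerol buffer for 30 min at room temperature before washing, 0.1% formaldehyde crosslinking, proximity ligation (BsaI/T4 ligase, 1 h, 37 °C), PCR and Illumina NextSeq500 sequencing.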

For test [2], the target named is T2, ELK1 (Homo sapiens, UniProt P19419 1-428).
T2 sequence: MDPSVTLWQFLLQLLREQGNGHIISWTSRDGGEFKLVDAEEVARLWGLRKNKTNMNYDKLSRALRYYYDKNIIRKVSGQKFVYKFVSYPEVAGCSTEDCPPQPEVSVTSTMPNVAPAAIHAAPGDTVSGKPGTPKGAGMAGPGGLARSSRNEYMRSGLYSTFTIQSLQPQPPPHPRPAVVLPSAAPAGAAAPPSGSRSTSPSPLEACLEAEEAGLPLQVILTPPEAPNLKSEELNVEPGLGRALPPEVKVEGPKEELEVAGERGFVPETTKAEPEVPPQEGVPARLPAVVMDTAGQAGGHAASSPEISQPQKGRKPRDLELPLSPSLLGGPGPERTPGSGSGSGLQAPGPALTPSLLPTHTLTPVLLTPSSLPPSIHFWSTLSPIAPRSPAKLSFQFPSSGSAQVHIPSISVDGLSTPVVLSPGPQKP
In outline: as §1

Test [3] addresses T3, GABPA (Homo sapiens, UniProt Q06546 1-454).
T3 sequence: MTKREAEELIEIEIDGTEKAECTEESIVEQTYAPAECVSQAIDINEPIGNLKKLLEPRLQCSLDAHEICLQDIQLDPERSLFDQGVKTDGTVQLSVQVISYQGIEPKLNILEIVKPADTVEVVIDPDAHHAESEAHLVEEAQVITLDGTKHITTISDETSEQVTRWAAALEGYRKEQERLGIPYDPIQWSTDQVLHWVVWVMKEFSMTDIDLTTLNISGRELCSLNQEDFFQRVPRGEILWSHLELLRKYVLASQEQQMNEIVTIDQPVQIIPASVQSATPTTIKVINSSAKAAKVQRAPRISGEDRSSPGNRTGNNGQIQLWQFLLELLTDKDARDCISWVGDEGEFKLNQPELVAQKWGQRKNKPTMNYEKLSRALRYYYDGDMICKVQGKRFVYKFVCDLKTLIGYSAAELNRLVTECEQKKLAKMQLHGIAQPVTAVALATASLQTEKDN
A digest of the protocol: as §1

The target of test [4] is T4, ERG (Homo sapiens, UniProt P11308 1-479).
T4 sequence: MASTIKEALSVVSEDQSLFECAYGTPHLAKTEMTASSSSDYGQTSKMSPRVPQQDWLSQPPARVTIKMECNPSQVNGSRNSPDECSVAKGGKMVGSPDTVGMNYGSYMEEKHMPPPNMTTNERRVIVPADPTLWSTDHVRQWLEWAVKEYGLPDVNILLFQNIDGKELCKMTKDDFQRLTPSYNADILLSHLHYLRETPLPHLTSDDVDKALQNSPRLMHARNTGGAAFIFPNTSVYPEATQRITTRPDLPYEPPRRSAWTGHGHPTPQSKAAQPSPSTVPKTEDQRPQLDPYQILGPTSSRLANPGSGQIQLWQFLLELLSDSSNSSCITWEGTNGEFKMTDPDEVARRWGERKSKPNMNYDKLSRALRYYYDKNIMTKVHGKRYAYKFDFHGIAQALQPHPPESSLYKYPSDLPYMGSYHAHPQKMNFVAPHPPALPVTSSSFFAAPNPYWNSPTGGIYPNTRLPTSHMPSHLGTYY
In outline: as §1

Test [5] concerns the target ELF1 (Homo sapiens, UniProt P32519 1-619). A digest of the protocol: as §1
Test [6] concerns the target T5, EHF (Homo sapiens, UniProt Q9NZC4 1-300).
T5 sequence: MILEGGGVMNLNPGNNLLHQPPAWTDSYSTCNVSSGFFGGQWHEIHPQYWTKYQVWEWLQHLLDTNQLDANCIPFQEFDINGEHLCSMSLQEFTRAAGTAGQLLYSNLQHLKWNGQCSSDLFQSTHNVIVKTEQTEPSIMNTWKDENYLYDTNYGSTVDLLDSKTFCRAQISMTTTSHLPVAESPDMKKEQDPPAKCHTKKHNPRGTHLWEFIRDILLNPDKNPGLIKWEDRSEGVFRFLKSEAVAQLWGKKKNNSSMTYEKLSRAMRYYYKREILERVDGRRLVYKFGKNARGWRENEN
A digest of the protocol:
as §1

The target in test [7] is SPI1 (Homo sapiens, UniProt P17947 1-270). In outline: as §1
In test [8] the target is SPIB (Homo sapiens, UniProt Q01892 1-262). A digest of the protocol:
as §1

Test [9] deals with T6, ELK3 (Homo sapiens, UniProt P41970 1-407).
T6 sequence: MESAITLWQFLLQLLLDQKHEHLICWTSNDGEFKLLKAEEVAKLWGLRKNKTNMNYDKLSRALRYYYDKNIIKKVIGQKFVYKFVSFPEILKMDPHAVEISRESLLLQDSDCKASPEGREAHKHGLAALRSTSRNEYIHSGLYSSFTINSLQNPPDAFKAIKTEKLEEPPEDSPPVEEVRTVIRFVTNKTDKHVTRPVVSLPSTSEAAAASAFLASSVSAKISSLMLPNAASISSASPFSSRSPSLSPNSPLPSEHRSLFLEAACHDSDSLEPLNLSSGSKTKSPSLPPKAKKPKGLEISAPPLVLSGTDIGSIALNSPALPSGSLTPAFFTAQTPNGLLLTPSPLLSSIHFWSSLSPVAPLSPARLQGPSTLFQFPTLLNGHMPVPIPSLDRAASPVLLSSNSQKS
In outline: as §1

In test [10] the target is T7, FEV (Homo sapiens, UniProt Q99581 1-238).
T7 sequence: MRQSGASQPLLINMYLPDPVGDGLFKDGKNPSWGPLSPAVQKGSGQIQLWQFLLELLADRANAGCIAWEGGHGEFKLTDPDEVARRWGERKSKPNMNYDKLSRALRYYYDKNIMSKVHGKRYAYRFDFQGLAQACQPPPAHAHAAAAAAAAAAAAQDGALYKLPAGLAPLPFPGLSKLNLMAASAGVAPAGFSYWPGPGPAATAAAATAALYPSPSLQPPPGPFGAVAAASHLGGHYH
In outline:
as §1

The target of test [11] is ETV5 (Homo sapiens, UniProt P41161 1-510). In outline: as §1
Sequence of ETV5 (P41161 whole entry): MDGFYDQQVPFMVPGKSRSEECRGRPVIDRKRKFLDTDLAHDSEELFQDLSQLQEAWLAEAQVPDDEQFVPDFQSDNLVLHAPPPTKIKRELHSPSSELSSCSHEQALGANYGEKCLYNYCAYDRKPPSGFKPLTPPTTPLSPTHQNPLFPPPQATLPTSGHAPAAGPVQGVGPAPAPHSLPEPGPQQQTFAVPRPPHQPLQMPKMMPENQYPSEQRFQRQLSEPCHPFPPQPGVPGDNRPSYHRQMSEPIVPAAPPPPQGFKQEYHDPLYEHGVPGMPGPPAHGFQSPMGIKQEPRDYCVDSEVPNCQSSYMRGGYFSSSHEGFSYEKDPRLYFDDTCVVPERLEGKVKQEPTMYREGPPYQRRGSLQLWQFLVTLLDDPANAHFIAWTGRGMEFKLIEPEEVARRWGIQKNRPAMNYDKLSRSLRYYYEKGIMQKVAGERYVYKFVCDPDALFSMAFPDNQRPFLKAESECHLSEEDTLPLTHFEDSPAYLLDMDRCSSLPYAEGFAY
The target in test [12] is T8, SPIC (Homo sapiens, UniProt Q8N5J4 1-248).
T8 sequence: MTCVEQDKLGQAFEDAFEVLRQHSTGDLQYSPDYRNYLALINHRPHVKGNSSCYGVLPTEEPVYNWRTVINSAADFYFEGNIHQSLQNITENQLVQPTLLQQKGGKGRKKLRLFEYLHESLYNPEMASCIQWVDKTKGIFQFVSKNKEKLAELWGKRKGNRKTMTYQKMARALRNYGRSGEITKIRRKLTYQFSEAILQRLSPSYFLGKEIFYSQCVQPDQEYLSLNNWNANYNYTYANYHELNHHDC
A digest of the protocol:
as §1

Test [13] deals with ELF4 (Homo sapiens, UniProt Q99607 1-663). A digest of the protocol: as §1
Sequence of ELF4 (Q99607 whole entry): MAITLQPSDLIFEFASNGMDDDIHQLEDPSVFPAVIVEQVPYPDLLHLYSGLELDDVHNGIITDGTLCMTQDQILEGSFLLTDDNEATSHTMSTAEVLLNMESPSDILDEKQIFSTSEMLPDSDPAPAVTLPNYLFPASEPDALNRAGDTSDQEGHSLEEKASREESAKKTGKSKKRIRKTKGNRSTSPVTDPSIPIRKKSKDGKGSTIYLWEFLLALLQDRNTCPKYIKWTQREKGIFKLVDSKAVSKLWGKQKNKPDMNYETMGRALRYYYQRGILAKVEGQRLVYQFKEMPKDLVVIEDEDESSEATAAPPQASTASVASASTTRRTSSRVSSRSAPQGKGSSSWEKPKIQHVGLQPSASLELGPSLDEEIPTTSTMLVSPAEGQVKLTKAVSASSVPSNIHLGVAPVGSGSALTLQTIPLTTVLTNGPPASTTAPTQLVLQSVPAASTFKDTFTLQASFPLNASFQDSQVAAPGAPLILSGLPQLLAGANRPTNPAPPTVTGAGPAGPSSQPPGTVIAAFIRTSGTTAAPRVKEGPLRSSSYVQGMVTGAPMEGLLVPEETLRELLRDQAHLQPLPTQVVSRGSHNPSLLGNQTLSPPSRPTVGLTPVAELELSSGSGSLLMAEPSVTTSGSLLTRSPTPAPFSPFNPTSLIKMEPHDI
Test [14] concerns the target T9, ELK4 (Homo sapiens, UniProt P28324-2 1-405).
T9 sequence: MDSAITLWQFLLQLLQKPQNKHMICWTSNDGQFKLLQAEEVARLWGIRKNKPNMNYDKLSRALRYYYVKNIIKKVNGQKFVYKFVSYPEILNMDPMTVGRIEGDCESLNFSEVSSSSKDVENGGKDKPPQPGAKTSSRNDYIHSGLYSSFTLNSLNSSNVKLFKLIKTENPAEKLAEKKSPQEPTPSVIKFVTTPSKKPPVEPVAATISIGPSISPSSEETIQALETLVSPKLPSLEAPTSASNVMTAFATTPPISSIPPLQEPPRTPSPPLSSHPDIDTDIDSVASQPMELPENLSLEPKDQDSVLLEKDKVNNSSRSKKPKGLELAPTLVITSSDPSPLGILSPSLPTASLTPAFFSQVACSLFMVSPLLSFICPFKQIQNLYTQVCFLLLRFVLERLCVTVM
In outline: as §1

The target in test [15] is T10, ETV2 (Homo sapiens, UniProt O00321 1-342).
T10 sequence: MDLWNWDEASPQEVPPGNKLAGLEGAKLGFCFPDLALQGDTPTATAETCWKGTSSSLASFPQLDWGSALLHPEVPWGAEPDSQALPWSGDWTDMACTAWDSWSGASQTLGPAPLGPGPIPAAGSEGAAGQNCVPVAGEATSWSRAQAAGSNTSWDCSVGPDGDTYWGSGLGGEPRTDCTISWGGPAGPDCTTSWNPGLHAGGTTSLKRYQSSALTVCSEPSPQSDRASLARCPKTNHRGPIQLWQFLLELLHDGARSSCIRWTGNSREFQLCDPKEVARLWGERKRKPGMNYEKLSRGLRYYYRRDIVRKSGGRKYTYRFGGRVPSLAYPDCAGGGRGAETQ
In outline: as §1

The target in test [16] is T11, ELF3 (Homo sapiens, UniProt P78545 1-371).
T11 sequence: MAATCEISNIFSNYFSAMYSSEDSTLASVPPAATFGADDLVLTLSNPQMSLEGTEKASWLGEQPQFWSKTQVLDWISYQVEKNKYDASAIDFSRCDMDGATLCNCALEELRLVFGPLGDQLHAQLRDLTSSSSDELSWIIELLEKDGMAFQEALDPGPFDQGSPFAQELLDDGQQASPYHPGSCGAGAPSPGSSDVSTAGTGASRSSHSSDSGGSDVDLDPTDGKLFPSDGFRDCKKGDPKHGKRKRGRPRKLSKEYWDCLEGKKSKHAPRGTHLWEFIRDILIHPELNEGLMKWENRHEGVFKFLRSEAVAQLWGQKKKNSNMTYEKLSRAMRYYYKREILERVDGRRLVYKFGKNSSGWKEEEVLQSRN
A digest of the protocol: as §1

Test [17] has as its target ETV1 (Homo sapiens, UniProt P50549 1-477). In outline:
as §1

2 sequences from PMC7862700, “An all-to-all approach to the identification of sequence-specific readers for epigenetic DNA modifications on cytosine” can be followed below.

Sequence of ELF1 (P32519 whole entry): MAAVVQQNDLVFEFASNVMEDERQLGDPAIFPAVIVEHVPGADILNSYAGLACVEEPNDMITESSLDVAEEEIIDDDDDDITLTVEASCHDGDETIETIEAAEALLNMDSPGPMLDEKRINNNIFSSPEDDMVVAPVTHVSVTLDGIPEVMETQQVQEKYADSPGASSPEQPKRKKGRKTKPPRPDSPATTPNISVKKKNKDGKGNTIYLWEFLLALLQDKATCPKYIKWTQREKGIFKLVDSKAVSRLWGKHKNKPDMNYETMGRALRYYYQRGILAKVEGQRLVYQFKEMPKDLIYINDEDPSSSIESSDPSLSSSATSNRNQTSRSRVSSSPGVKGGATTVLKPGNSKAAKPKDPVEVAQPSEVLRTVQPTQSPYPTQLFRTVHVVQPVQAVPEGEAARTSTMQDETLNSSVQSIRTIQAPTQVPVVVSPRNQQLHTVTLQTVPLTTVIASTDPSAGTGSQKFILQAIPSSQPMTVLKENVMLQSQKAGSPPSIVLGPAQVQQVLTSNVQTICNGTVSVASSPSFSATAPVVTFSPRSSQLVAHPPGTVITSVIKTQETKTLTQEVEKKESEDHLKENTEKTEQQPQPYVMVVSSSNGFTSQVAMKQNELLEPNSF
Sequence of SPIB (Q01892 whole entry): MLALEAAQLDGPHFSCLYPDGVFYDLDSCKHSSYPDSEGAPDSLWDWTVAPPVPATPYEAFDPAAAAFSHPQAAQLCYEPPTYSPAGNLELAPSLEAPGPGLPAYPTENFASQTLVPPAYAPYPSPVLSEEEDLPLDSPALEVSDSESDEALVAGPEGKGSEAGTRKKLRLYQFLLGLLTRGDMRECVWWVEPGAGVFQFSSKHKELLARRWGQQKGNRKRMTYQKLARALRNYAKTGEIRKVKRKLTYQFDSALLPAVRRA
Sequence of ETV1 (P50549 whole entry): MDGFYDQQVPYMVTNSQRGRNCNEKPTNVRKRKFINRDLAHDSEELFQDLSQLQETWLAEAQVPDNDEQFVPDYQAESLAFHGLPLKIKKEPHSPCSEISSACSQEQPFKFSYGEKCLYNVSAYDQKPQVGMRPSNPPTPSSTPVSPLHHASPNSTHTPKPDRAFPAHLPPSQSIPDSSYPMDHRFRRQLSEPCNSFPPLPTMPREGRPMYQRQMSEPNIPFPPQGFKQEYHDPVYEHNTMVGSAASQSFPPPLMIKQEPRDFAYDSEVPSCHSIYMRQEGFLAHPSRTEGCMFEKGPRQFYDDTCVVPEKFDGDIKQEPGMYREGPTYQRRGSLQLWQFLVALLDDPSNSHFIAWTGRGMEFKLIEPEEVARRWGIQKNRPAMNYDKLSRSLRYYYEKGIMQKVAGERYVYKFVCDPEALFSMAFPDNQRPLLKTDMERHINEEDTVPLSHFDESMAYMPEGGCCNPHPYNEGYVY

For CATGGT, the binding signal in [1] is 1.25 fold enrichment (6-mer frequency, TF over GST control); in test [2], 1.29 fold enrichment (6-mer frequency, TF over GST control); in test [3] it was 1.29 fold enrichment (6-mer frequency, TF over GST control); in test [4] it was 1.38 fold enrichment (6-mer frequency, TF over GST control); in test [5], 1.21 fold enrichment (6-mer frequency, TF over GST control); in [6], 1.22 fold enrichment (6-mer frequency, TF over GST control). Further, the binding signal in [7] was 1.27 fold enrichment (6-mer frequency, TF over GST control); in [8], 1.26 fold enrichment (6-mer frequency, TF over GST control); in test [9] it was 1.3 fold enrichment (6-mer frequency, TF over GST control); in test [10], 1.08 fold enrichment (6-mer frequency, TF over GST control); in test [11], 1.24 fold enrichment (6-mer frequency, TF over GST control); in test [12], 1.39 fold enrichment (6-mer frequency, TF over GST control). Moreover, the binding signal in [13] is 1.32 fold enrichment (6-mer frequency, TF over GST control); in [14], 1.32 fold enrichment (6-mer frequency, TF over GST control); in test [15], 1.13 fold enrichment (6-mer frequency, TF over GST control); in test [16], 1.35 fold enrichment (6-mer frequency, TF over GST control); in [17], 1.29 fold enrichment (6-mer frequency, TF over GST control).

Consider ACGACA, for which the binding signal in [1] is 1.16 fold enrichment (6-mer frequency, TF over GST control); in [2] it was 1.05 fold enrichment (6-mer frequency, TF over GST control); in [3] it was 1.18 fold enrichment (6-mer frequency, TF over GST control); in test [4], 1.17 fold enrichment (6-mer frequency, TF over GST control); in test [5] it was 1.07 fold enrichment (6-mer frequency, TF over GST control); in [6], 1.27 fold enrichment (6-mer frequency, TF over GST control). Further, the binding signal in test [7] was 1.09 fold enrichment (6-mer frequency, TF over GST control); in test [8] it was 1.16 fold enrichment (6-mer frequency, TF over GST control); in test [9], 1.11 fold enrichment (6-mer frequency, TF over GST control); in [10], 1.14 fold enrichment (6-mer frequency, TF over GST control); in test [11] it was 1.11 fold enrichment (6-mer frequency, TF over GST control); in [12], 1.18 fold enrichment (6-mer frequency, TF over GST control). In addition, the binding signal in [13] is 1.22 fold enrichment (6-mer frequency, TF over GST control); in test [14] it was 1.16 fold enrichment (6-mer frequency, TF over GST control); in test [15] it was 1.1 fold enrichment (6-mer frequency, TF over GST control); in test [16], 1.22 fold enrichment (6-mer frequency, TF over GST control); in [17], 1.18 fold enrichment (6-mer frequency, TF over GST control).
